From PubChem BioAssay (NCATS)
Activity calls are given as the source filed them. Calls follow the shape of the full dose curve.

assay: Cell Proliferation Assay Versus the ED40515 IL2 Independent ATL cell lines (AID 1053194); conditions: ED40515 IL2-independent ATL cells
Source text: Adult T-cell leukemia (ATL) develops in individuals infected with human T-cell lymphotropic virus-1 (HTLV-1). Clinically, ATL is subclassified into four subtypes: smoldering, chronic, lymphomatous, and acute. Two autocrine loops (IL-2/IL-2Ralpha and IL-15/IL-15Ralpha) and one paracrine stimulation loop that involves IL-9 expression by ATL cells and IL-9Ralpha expression on monocytes are required to maintain viability and proliferation in the smoldering and chronic forms of the disease. These assays examined the differential response profiles for the MIPE library of approved and investigational drugs versus an IL2 dependent and independent matched ATL cell line, with the current submission examining the differential response profiles for drugs on an IL2 independent matched ATL cell line
Plate log growing ED40515 -IL2 cells: 1000cells/ well in 5uL phenol red free RPMI +5% FBS +1x p/s, Glutamine using 1536 well white griener tissue culture plates and multidrop cassette acoustic dispensing Columns 1 and 3 DMSO Columns 2 and 4, 9.2 uM Bortezomib Incubate 48 hours for celltiter glo 37C with 5%CO2 and 95% humidity with low evaporation lids Dispense 3 uL per well of cell titer glo with multidrop Incubate for 15 minutes at RT Read on VL/2 using Luminesence Wheel (Filter A)

| SMILES | Potency |
| --- | --- |
| C[C@@H]1CN(Cc2ccc(F)cc2)[C@@H](C)CN1C(=O)c1cc2c(C(=O)C(=O)N(C)C)cn(C)c2cc1Cl | 37.2 µM (active) |
| COc1cc(Oc2ccnc3cc(OC)c(OC)cc23)ccc1NC(=O)NC(C)c1nccs1 (stereo not given) | 9.35 µM (active) |
| CCN(CC)CCCC(C)Nc1nc(C)cc(Nc2ccc3nc(C)cc(N)c3c2)n1 (stereo not given) | 26.4 µM (active) |
| CC(C)c1onc(-c2c(Cl)cccc2Cl)c1COc1ccc(/C=C/c2cccc(C(=O)O)c2)c(Cl)c1 | 33.2 µM (active) |
| CCOc1cc(N2CCC(O)CC2)ccc1Nc1ncc2c(n1)N(C)c1ccccc1C(=O)N2C | 5.26 µM (active) |
| O=C(O)c1ccc(-c2c[nH]c3ccc(-c4ccccc4)cc23)cc1C1CCCC1 | 2.35 µM (active) |
| CC1(C)CNc2cc(NC(=O)c3cccnc3NCc3ccncc3)ccc21 | 33.2 µM (active) |
| CC(=O)NC(C)c1ccc(Oc2ccc(OC(C)C)cc2)cc1 (stereo not given) | 10.5 µM (active) |
| Cc1cc2c(F)c(Oc3ncnn4cc(OC[C@@H](C)O)c(C)c34)ccc2[nH]1 | 1.05 µM (active) |
| Clc1ccc(Nc2nnc(Cc3ccncc3)c3ccccc23)cc1 | 33.2 µM (active) |
| Cn1c(=O)c(F)c(Nc2ccc(I)cc2F)c2c(=O)n(C[C@@H](O)CO)cnc21 | 26.4 µM (active) |
| Cc1ccnc(NS(=O)(=O)c2ccc(NC(=O)Nc3ccc(S(=O)(=O)Nc4nccc(C)n4)cc3)cc2)n1 | 6.62 µM (active) |
| O=S(=O)(N=Cc1c(O)ccc2ccccc12)c1cccs1 | 26.4 µM (active) |
| CN(C)C(=O)c1ccc(S(=O)(=O)c2ccc(NC(=O)[C@@](C)(O)C(F)(F)F)c(Cl)c2)cc1 | 9.35 µM (active) |
| O=C(c1cc(Cc2n[nH]c(=O)c3ccccc23)ccc1F)N1CCN(C(=O)C2CC2)CC1 | 16.6 µM (active) |
| C/C(=C\C(=O)Nc1ccccc1C(=O)O)c1ccc2ccccc2c1 | 8.33 µM (active) |
| CC1(C)SCCN(S(=O)(=O)c2ccc(OCC#CCO)cc2)[C@@H]1C(=O)NO | 37.2 µM (active) |
| COc1ccc(-c2ccc3c(N4CCOC[C@H]4C)nc(N4CCOC[C@H]4C)nc3n2)cc1CO | 0.0083 µM (active) |
| CNC(=O)c1ccccc1Sc1ccc2c(/C=C/c3ccccn3)n[nH]c2c1 | 16.6 µM (active) |
| COc1ccccc1[C@H](c1cccc2ccccc12)[C@@](C)(C#N)C(=O)N1CCC(c2cccc(C(F)(F)F)c2)CC1 | 7.43 µM (active) |

| SMILES | Potency |
| --- | --- |
| CNC(=O)c1ccc(C)c(-n2c(C)cc(OCc3ccc(F)cc3F)c(Br)c2=O)c1 | 26.4 µM (active) |
| OC(CN1CCC(Cc2ccc(F)cc2)CC1)c1ccc(Cl)cc1 (stereo not given) | 26.4 µM (active) |
| O=c1ncn2nc(Sc3ccc(F)cc3F)ccc2c1-c1c(Cl)cccc1Cl | 26.4 µM (active) |
| COc1ccc(-c2c(-c3ccc(O)cc3O)n[nH]c2C)cc1 | 23.5 µM (active) |
| Cc1ccc(-n2nc(C(C)(C)C)cc2NC(=O)Nc2ccc(OCCN3CCOCC3)c3ccccc23)cc1 | 26.4 µM (active) |
| O=C(Nc1nc2ccccc2n1CCN1CCOCC1)c1cccc([N+](=O)[O-])c1 | 18.7 µM (active) |
| C[C@]1(c2nc3c(C(N)=O)cccc3[nH]2)CCCN1 | 16.6 µM (active) |
| CCCn1c(=O)c2[nH]c(C34CC5CC3C[C@@H](C5)C4)nc2n(CCC)c1=O | 18.7 µM (active) |
| Cc1cnc(Nc2ccc(OCCN3CCCC3)cc2)nc1Nc1cccc(S(=O)(=O)NC(C)(C)C)c1 | 33.2 µM (active) |
| Cc1c(C)c2c(c(C)c1O)CCC(C)(COc1ccc(CC3SC(=O)NC3=O)cc1)O2 (stereo not given) | 37.2 µM (active) |
| COc1cc(F)c(F)c(Nc2ccc(I)cc2F)c1NS(=O)(=O)C1(C[C@H](O)CO)CC1 | 26.4 µM (active) |
| COc1ccc2nc(S(=O)Cc3ncc(C)c(OC)c3C)[nH]c2c1 (stereo not given) | 1.05 µM (active) |
| C[C@]12CC[C@H](O)CC1=CC[C@@H]1[C@H]2CC[C@]2(C)C(c3cccnc3)=CC[C@H]12 | 26.4 µM (active) |
| OCCC#Cc1nc(-c2ccc(F)cc2)c(-c2ccncc2)n1CCCc1ccccc1 | 23.5 µM (active) |
| Nc1ncnc2nc(-c3ccc(N4CCOCC4)nc3)cc(-c3cccc(Br)c3)c12 | 29.6 µM (active) |
| CCCS(=O)(=O)Nc1ccc(F)c(C(=O)c2c[nH]c3ncc(Cl)cc23)c1F | 13.2 µM (active) |
| N#CC[C@H](C1CCCC1)n1cc(-c2ncnc3[nH]ccc23)cn1 | 20.9 µM (active) |
| CCOC(=O)N[C@@H]1CC[C@@H]2[C@@H](C1)C[C@H]1C(=O)O[C@H](C)[C@H]1[C@@H]2C=Cc1ccc(-c2cccc(F)c2)cn1 | 16.6 µM (active) |
| Cc1cccc(-c2nn(C(=S)Nc3ccccc3)cc2-c2ccnc3ccccc23)n1 | 26.4 µM (active) |
| C#Cc1cccc(Nc2ncnc3cc(OCCOC)c(OCCOC)cc23)c1 | 11.8 µM (active) |
